Test results as given in PubChem BioAssay AID1466 (National Center for Advancing Translational Sciences (NCATS), 2008).
The campaign covered roughly 200,000 compounds. About 10 (0.005%) were called active. Another 8% or so got no clear call; they are omitted. Calls follow the shape of the dose curve; as a rule, active = well fitted inhibition curve with a large enough effect; inconclusive = small, poorly fitted or top-dose-only effect, or effect the other way, or another doubt; inactive = no such curve, though single readings can be large or run the other way. These entries were drawn from the full list.

molecular target: Lysosomal alpha-glucosidase (Homo sapiens) (UniProt P10253); experiment: qHTS Assay for Inhibitors of Human alpha-Glucosidase as a Potential Chaperone Treatment of Pompe Disease; conditions: purified human GAA, 4-MU-alpha-glucoside fluorescence; series mostly up to 76.9 µM;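 also: plate controls were uninhibited enzyme wells for no effect and no-enzyme background for full effect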
In short: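 qHTS format, compound range up to 77 uM. Human lysosomal enzyme at 4 nM, 400 uM 4-MU glucoside substrate, pH 5.0, 20 min room temperature; fluorescence after alkaline stop gives activity normalized to controls.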

Activity change, negative = inhibition, inactive:
O=C(/C=C/c1ccccc1[N+](=O)[O-])OC1CCCCC1=O (stereo unspecified), CCOc1ccc(C(CC(=O)O)n2cnnn2)cc1OC (stereo unspecified), Cc1cc(=O)[nH]c(S)c1C#N 1.79% [at 15.4 µM], Cc1c(Cl)cccc1NC(=S)N(Cc1ccccc1)Cc1cccnc1, C=C(C)CNC(=S)Nc1ccc(S(=O)(=O)Nc2cnc3ccccc3n2)cc1, N/C(=N\OC(=O)Cc1ccc([N+](=O)[O-])cc1)c1ccccn1, COc1cccc(OC)c1CN(C)C(=O)c1cnccc1C(F)(F)F -1.85% [at 15.4 µM], CCS(=O)(=O)C1=NSC2=NC(=O)/C(=C\c3cc(C)n(-c4cccc(OC)c4)c3C)C(=N)N21, CC1CC(=O)Nc2ccccc2N1S(=O)(=O)c1cccs1 (stereo unspecified), Cc1nc(N2CCCCC2)sc1C=O, Cc1cc(C)nc(NC(=O)/C=C/c2ccc(Cl)cc2)n1, COc1ccc(N2C(=O)C3C(C2=O)C(C(=O)c2ccccc2)N2CCCC32)cc1 (stereo unspecified) -6.45% [at 15.4 µM], Cc1ccc(OC(=O)c2c(C)nn(-c3ccccc3)c2C)cc1, NS(=O)(=O)c1ccc(NC(=O)COC(=O)CCc2c[nH]c3ccccc23)cc1, COc1ccc(CN(Cc2ccc(OC)cc2)C(=O)c2cccs2)cc1, CCC(=O)N(Cc1cc2ccccc2[nH]c1=O)c1ccc(OC)cc1, O=C(Nc1cccnc1)c1cccc(S(=O)(=O)N2CCCC2)c1, CCOC(=O)NNc1cc(C(F)(F)F)ccn1 -7.1% [at 15.4 µM], CN(C)c1ccc(/C=C/C(=O)c2ccc(O)cc2)cc1[N+](=O)[O-], COC(=O)c1noc(C)c1-c1ccnn1C(=O)c1ccc(Cl)cc1, CN(CCC1CCOCC1)Cc1cn[nH]c1-c1ccc(-c2ccccc2)cc1, CCOC(=O)C1CCN(c2ncnc3c2c(-c2ccccc2)cn3-c2ccc(C)cc2)CC1, CCOC(=O)c1sc(NC(=O)CSc2nc(O)c(Cc3ccccc3)c(=O)[nH]2)nc1C, Cc1cc(=O)oc2c(C(=O)c3ccccc3)c(OCC(N)=O)ccc12, Cc1cc(C)cc(OCC(=O)O/N=C(\N)Cc2ccc([N+](=O)[O-])cc2)c1, COC(=O)c1cc(NC(=O)c2ccco2)ccc1N1CCOCC1, CCc1ccc(NC(=O)N2CCN(c3ccccc3)CC2)cc1, C=CCN(c1ccccc1C(=O)NCC(=O)OCC)S(=O)(=O)c1ccc(C)cc1, CNC(=O)COC(=O)c1cc(-c2ccc(OC)cc2)nc2ccccc12, COCCCNC(=S)NCCNc1nc2cc(C)c(C)cc2cc1C#N, C/[N+]([O-])=C\c1ccc([N+](=O)[O-])o1, COc1ccc(O)c(C(=O)c2cnc3c(c2)c(-c2ccc(F)cc2)c(C#N)c(=O)n3C)c1, CN(C)S(=O)(=O)c1ccc(NC(=O)COC(=O)Cn2[nH]c(=O)c3ccccc3c2=O)cc1, Cc1ccc(CN(Cc2cccnc2)C(=S)Nc2cc(Cl)ccc2C)cc1, Cc1ccccc1NCC(=O)N/N=C\c1ccc([N+](=O)[O-])s1, COc1cccc(NC(=O)C(Sc2nnnn2C)c2ccccc2)c1 (stereo unspecified), Cc1cc(C(=O)N/N=C\C(Br)=C\c2ccccc2)c(C)o1, COc1ccc(NC(=O)CSc2ncnc3[nH]ncc23)cc1 5.07% [at 15.4 µM], COc1cc(C(F)(F)F)c(C(=O)N(C)c2ccc(Cl)cc2)cn1, O=C(CP(=O)(c1ccccc1)c1ccccc1)N1CCOCC1, S=C(Nc1ccc(Br)cc1Cl)NC1CCN(Cc2ccccc2)CC1, CC(NC(=S)Nc1ccc(OC(F)F)cc1)c1ccc(F)cc1 (stereo unspecified), CS(=O)(=O)c1ccc2nc(NC(=O)c3ccc(N4CCCC4=O)cc3)sc2c1, CCOCCCNC(=O)C(NC(=O)c1ccccc1O)c1ccccc1 (stereo unspecified), O=C(C1CCN(S(=O)(=O)c2ccc(Br)s2)CC1)N1CCN(C2CCCCC2)CC1, Cc1cc(-c2nc(C)c(-c3nnc(SCC(=O)Nc4ccccc4)n3C)s2)no1 3.88% [at 15.4 µM], CNc1ccc([N+](=O)[O-])cc1C(=O)O, CSCC[C@H](NC(=O)NC1CCCC1)C(=O)O -5.49% [at 15.4 µM], Cc1ccc(-c2cc(C(=O)NN)n[nH]2)o1, Cc1cccc(C)c1NC(=O)C1CCCN1C(=O)OC(C)(C)C (stereo unspecified), Cc1ccc(/C=N/NC(=O)CSc2ccccn2)o1 0.179% [at 15.4 µM], CCCCCCCCCCCCC(NC(C)=O)(C(=O)OCC)C(=O)OCC, O=C(NCC1CCCO1)c1cc(-c2ccccc2)nc2ccccc12 (stereo unspecified) -10.8% [at 15.4 µM], FC(F)(F)c1cccc(-c2nc(COc3ccc(Cl)cc3Cl)no2)c1, COc1ccc(N2CCN(C(=O)CNS(=O)(=O)c3ccc(C)c(C)c3)CC2)cc1, C/C(=N\Nc1ncc(Cl)cc1Cl)c1cccs1, Cc1onc(C(=O)NN)c1C(=O)N1CCN(C(c2ccccc2)c2ccccc2)CC1, CCOc1ccc2sc(NS(=O)(=O)c3ccc(N)cc3)nc2c1, CCn1c(SCc2ccccc2)nc2c(c1=O)SCC2, Nc1ccccc1Sc1cc(Cl)nnc1Cl, Cc1cccc(CSc2nc3c(c(=O)n2C)SCC3)c1
